Among the data in PubChem BioAssay are inhibition values, retold here.

Structures are written as SMILES. Unmarked numbers belong to inactive results. Activity calls are given as the source filed them. No stated cut-off is given here; in the data, active means inhibition above about 44%; inactive means the rest.

Sequence of Steroidogenic factor 1 (Homo sapiens) (Q13285 whole entry, looked up): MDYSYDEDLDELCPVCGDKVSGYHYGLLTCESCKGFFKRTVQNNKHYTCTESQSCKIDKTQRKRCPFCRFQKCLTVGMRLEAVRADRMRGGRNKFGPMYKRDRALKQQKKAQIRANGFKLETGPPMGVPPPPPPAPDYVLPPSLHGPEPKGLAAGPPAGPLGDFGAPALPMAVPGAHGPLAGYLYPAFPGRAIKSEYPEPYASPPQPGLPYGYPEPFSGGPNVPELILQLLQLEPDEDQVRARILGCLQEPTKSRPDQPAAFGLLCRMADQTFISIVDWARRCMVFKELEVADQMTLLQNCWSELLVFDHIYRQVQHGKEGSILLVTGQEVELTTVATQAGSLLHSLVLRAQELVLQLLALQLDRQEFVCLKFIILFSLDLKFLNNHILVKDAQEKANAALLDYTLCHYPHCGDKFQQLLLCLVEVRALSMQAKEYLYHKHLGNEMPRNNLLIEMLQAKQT

The assay concerns the target Steroidogenic factor 1 (Homo sapiens) (UniProt Q13285). Put plainly: inverse agonism at SF1 nuclear receptor – cell-based, luminescence, high throughput, counter-screen for LRH-1 inverse agonist project (AID 651614).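 Further: cells cotransfected with StAR promoter reporter and SF1 expression vector; 0% = vehicle on cells with receptor and 100% = vehicle on cells lacking receptor.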 Conditions: cell-based SF1 luciferase reporter, at 3.6 µM, active compounds read high.
A word on the inhibition: it is the percentage by which the read-out fell short of the control. As to `Cc1[nH][nH]c(=O)c1N=Nc1ccc(S(N)(=O)=O)cc1`, the inhibition was 51.5% (active). With `O=C(Nc1ccc(Cl)cn1)c1ccc([N+](=O)[O-])o1`, the inhibition was 55% (active). For `COc1ccc(-c2sc(C(=O)c3ccc(Cl)cc3Cl)cc2CC(=O)O)cc1`, the inhibition is 38%. With `CCOc1ccc(NC(=O)CN2CCN(C3c4ccccc4-c4ccccc43)CC2)cc1`, the inhibition was 60.1% (active). For `Cc1ccc[n+](CC(=O)Nc2ccc([N+](=O)[O-])cc2)c1`, the inhibition was 57% (active). In the case of `COc1ccc(/C=N/NC(=O)c2ccc(NC(=O)c3cccc([N+](=O)[O-])c3)cc2)c(OC)c1`, the inhibition is 46.5% (active). On to `COc1ccc(C2=Nn3c(nnc3-c3ccccc3OC)SC2)cc1OC`, for which the inhibition was 64% (active).

For `CC(=O)N1CCN(c2ccc(NC(=O)c3cccc([N+](=O)[O-])c3)cc2)CC1`, the inhibition was 49.6% (active).

As to `CC(=O)c1ccc(NC(=O)C(C)O/N=C(\N)c2ccccc2)cc1` (stereo not given), the inhibition was 41.8%.

As for `COc1cc2c(cc1OC)C(C1C(=O)CC(C)CC1=O)N(C(=O)CCl)CC2` (stereo not given), the inhibition was 58.5% (active). As to `C/C(=N\N1CCN(c2ccc(Cl)cc2)CC1)c1cccc([N+](=O)[O-])c1`, the inhibition was 21.2%. Take `COc1ccc(NC(=O)Cn2c(C)cc(=O)c3ccccc32)cc1`: the inhibition was 53.2% (active). With `O=C(Cc1ccccc1)N/N=C/c1ccc([N+](=O)[O-])s1`, the inhibition was 62.1% (active). `COc1ccc(OC)c(-n2c(-c3ccc(S(C)(=O)=O)cc3)cc(C=O)c2C)c1`: the inhibition was 55.3% (active). Next, `COc1ccccc1OCc1nnc(SCC(=O)Nc2ccc(N3CCOCC3)cc2)n1C`: 29.6%.
